In PubChem BioAssay AID1159580 (chemical genetic matrix, 2015):
Values joined by “and” are separate entries in the source; they are usually repeats but may differ in a detail not shown here. Identical values can stand only once. The campaign covered roughly 5,500 compounds. About 2,000 (36%) were called active. About 18% were inconclusive and are not listed. Cut-off read from the data, not from the text of the source: active = normalized growth mostly below about 0.91 (no sharp cut-off); inconclusive = no clear call, values can overlap the other calls; inactive = mostly above about 0.92. This is one part of the list.

Assay: chemical genetic growth profiling, strain panel (AID 1159580);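 note: tested at 20 µM; growth read once vehicle control cultures reached saturation at 30 °C; 1 = growth at the plate median or of vehicle wells; lower values mean less growth of the strain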
Details: S. cerevisiae deletion strains, growth OD

Measured: normalized growth

C[C@@H]1O[C@@H](O[C@H]2CC[C@]3(C=O)C4CC[C@]5(C)[C@@H](C6=CC(=O)OC6)CC[C@]5(O)C4CC[C@]3(O)C2)[C@H](O)[C@H](O)[C@H]1O (stereo not given in full)
inactive: locus YAL021C, strain ccr4, active compounds read low 1.02 | locus YAL026C, strain drs2, active compounds read low 0.997 | locus YAL030W, strain snc1, active compounds read low 0.998 | locus YBL061C, strain skt5, active compounds read low 0.991 | locus YBR009C, strain hhf1, active compounds read low 0.979 | locus YBR021W, strain FUR4, active compounds read low 1.05 | locus YBR023C, strain chs3, active compounds read low 0.999 | locus YBR171W, strain sec66, active compounds read low 0.992 | locus YBR229C, strain ROT2, active compounds read low 0.962 | locus YBR231C, strain swc5, active compounds read low 0.987 | locus YBR279W, strain paf1, active compounds read low 1 | locus YCL011C, strain gbp2, active compounds read low 0.999 | locus YCL016C, strain dcc1, active compounds read low 0.996 | locus YCL029C, strain bik1, active compounds read low 0.985 | locus YCL061C, strain MRC1, active compounds read low 1 | locus YCL069W, strain vba3, active compounds read low 1.01 | locus YCR088W, strain abp1, active compounds read low 0.997 | locus YDL005C, strain med2, active compounds read low 0.999 | locus YDL035C, strain GPR1, active compounds read low 0.999 | locus YDL040C, strain nat1, active compounds read low 0.978 | locus YDL074C, strain BRE1, active compounds read low 1.05 | locus YDL101C, strain DUN1, active compounds read low 0.976 | locus YDL134C, strain PPH21, active compounds read low 0.989 | locus YDL185W, strain tfp1, active compounds read low 0.987 | locus YDL192W, strain arf1, active compounds read low 0.99 | locus YDR001C, strain nth1, active compounds read low 1 | locus YDR069C, strain doa4, active compounds read low 0.984 | locus YDR101C, strain arx1, active compounds read low 1.02 | locus YDR137W, strain rgp1, active compounds read low 1.01 | locus YDR150W, strain NUM1, active compounds read low 0.995 | locus YDR159W, strain sac3, active compounds read low 0.95 | locus YDR162C, strain NBP2, active compounds read low 0.934 | locus YDR195W, strain ref2 0.927 | locus YDR297W, strain sur2, active compounds read low 0.996 | locus YDR318W, strain mcm21, active compounds read low 0.979 | locus YDR334W, strain swr1, active compounds read low 0.998 | locus YDR335W, strain msn5, active compounds read low 1 | locus YDR388W, active compounds read low 0.999 | locus YDR392W, strain spt3, active compounds read low 0.88 | locus YDR502C, strain sam2, active compounds read low 0.982 | locus YEL003W, strain gim4, active compounds read low 0.999 | locus YEL037C, strain rad23, active compounds read low 1.01 | locus YEL061C, strain CIN8 (second series), active compounds read low 1 | locus YEL061C, strain CIN8, active compounds read low 0.996 | locus YER015W, strain faa2, active compounds read low 0.992 | locus YER016W, strain bim1, active compounds read low 0.99 | locus YER110C, active compounds read low 0.985 | locus YER111C, strain swi4, active compounds read low 0.988 | locus YER155C, strain BEM2 (second series), active compounds read low 0.978 | locus YER155C, strain BEM2, active compounds read low 1.01 | locus YER167W, strain BCK2, active compounds read low 0.999 | locus YFR010W, strain ubp6, active compounds read low 0.999 | locus YGL078C, strain dbp3, active compounds read low 0.989 | locus YGL086W, strain mad1, active compounds read low 1.04 | locus YGL167C, strain pmr1, active compounds read low 0.982 | locus YGL173C, strain kem1, active compounds read low 0.99 | locus YGL227W, strain vid30, active compounds read low 0.99 | locus YGL240W, strain doc1, active compounds read low 0.969 | locus YGL248W, strain PDE1, active compounds read low 0.976 | locus YGL253W, strain hxk2, active compounds read low 0.992 | locus YGR078C, strain PAC10, active compounds read low 0.974 | locus YGR135W, strain pre9, active compounds read low 0.966 | locus YGR229C, strain SMI1, active compounds read low 0.987 | locus YGR252W, strain gcn5, active compounds read low 0.953 | locus YHR013C, strain ard1, active compounds read low 0.954 | locus YHR027C, strain rpn1, active compounds read low 0.996 | locus YHR030C, strain SLT2, active compounds read low 1.01 and 0.997 | locus YHR079C, strain IRE1 (second series), active compounds read low 1.01 | locus YHR079C, strain IRE1, active compounds read low 0.992 | locus YHR094C, strain hxt1, active compounds read low 0.986 | locus YHR129C, strain ARP1, active compounds read low 1 | locus YHR142W, strain chs7, active compounds read low 1.03 | locus YHR200W, strain rpn10, active compounds read low 1 | locus YIL066C, strain RNR3, active compounds read low 0.984 | locus YIL073C, strain SPO22, active compounds read low 1.02 | locus YIL125W, strain kgd1, active compounds read low 0.988 | locus YIR030C, strain dcg1, active compounds read low 0.995 | locus YJL092W, strain hpr5, active compounds read low 1 | locus YJL095W, strain BCK1 (second series), active compounds read low 0.998 | locus YJL095W, strain BCK1, active compounds read low 0.965 and 0.985 | locus YJL115W, strain asf1, active compounds read low 0.999 | locus YJL129C, strain trk1, active compounds read low 1.01 | locus YJL134W, strain LCB3, active compounds read low 0.994 | locus YJL154C, strain vps35, active compounds read low 1.01 | locus YJL164C, strain tpk1, active compounds read low 1.01 | locus YJL166W, strain qcr8, active compounds read low 0.99 | locus YJL168C, strain set2, active compounds read low 0.99 | locus YJL187C, strain SWE1 (second series), active compounds read low 0.97 | locus YJL187C, strain SWE1, active compounds read low 1 | locus YJR043C, strain POL32, active compounds read low 0.99
